Out of some 340,000 compounds screened, about 1,400 (0.41%) were called active. About 4% were inconclusive and are not listed. Shown is part of a subset that was picked to be rich in actives. Values without a mark were called inactive. The call rests on the fitted dose curve; cell line not stated here.
assay: qHTS for Antagonists of gsp, the Etiologic Mutation Responsible for Fibrous Dysplasia/McCune-Albright Syndrome: qHTS; conditions: gsp-mutant cells, cAMP HTRF, 30 min; series mostly up to 76.9 µM; activity change, negative = inhibition: at the top concentration; further: nearly all actives have a fitted effect of over 65% in size
How it was run: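 HTRF cAMP measurement after 30 min RT detection following 30 min, 37C compound treatment alongside […] (added as 300 uM solution) in G418-selected cells seeded at 2000/well and grown 16–24 h.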
On the % scale 0 is the no-effect control and ±100 the full control effect; potency means the concentration at half of the fitted maximal effect.

Compound | activity change, negative = inhibition [%] | Potency
COC(=O)c1ccc(COc2ccc(/C=C/C(=O)c3ccc(OC)c(CSCC(=O)O)c3)cc2OC)cc1 | – | 39.8 µM (active)
COc1ccc(-c2nnc(SCC(=O)Nc3cccnc3Cl)n2C)cc1 | -1.39 | –
Cc1cc(NC(=O)c2cc3ccccc3o2)no1 | -6.53 | –
NC(CSC1(c2ccccc2)c2ccccc2-c2ccccc21)C(=O)O (stereo not drawn) | -7.06 | –
CC(=O)c1ccc(NC(=O)C(C)OC(=O)c2ccc(NS(=O)(=O)c3ccc4[nH]c(=O)[nH]c4c3)cc2)cc1 (stereo not drawn) | 3.15 | –
CN(C(=O)c1cccc(NC(=O)Cc2ccc(NC(=O)C3CCN(C(=O)C4CCCCC4)CC3)cc2)c1)C1CCC1 | -3.58 | –
CC(=O)N1CCCc2cc(S(=O)(=O)N3CCCC(C(=O)N4CCN(c5cccc(Cl)c5)CC4)C3)ccc21 (stereo not drawn) | – | 28.2 µM (active)
O=C(Nc1nnc(S(=O)(=O)N2CCOCC2)s1)c1cccc(Br)c1 | – | 44.7 µM (active)
CC1CN(Cc2ccccc2)C(=S)NC1=O (stereo not drawn) | 11.6 | –
COc1cc(NC(=O)C2=CC(c3ccc(C)cc3)=NS(=O)(=O)N2C)cc(OC)c1OC | -12.6 | –
C=CC(=O)Nc1ccc(Nc2ccnc(Nc3ccc(N4CCN(C)CC4)cc3)n2)cc1 | -4.93 | –
COc1cc(/C=C/CNC[C@H]2O[C@@H](n3cnc(C(N)=O)n3)[C@H](O)[C@@H]2O)ccc1O | -9.58 | –
Cc1ccc(-c2csc(-c3c[nH]c4ccccc34)n2)cc1 | -14.8 | –
O=c1c2ccccc2c(-c2ccc(F)cc2)nn1-c1ccc(C(F)(F)F)cc1 | -3.36 | –
CN(O)C(=S)c1ccccc1 | 9.75 | –
Nc1nonc1-n1nnc(C(=O)N/N=C/C2CCCCC2)c1-c1ccccc1 | 12.5 | –
O=C1OC(Oc2ccc(Br)cc2)(c2ccccc2)c2ccccc21 (stereo not drawn) | -18 | –
COc1ccc(/C=N/Nc2cc(N3CCOCC3)nc(C)n2)c(OC)c1 | – | 35.5 µM (active)
CCN(CC)C(=O)c1sc(NC(=O)c2ccco2)c(C#N)c1C | -7.04 | –
C=CCSc1nsc(NC(=O)Nc2cccc(C(C)=O)c2)n1 | – | 28.2 µM (active)
C(=N\N1CCN(c2ccccn2)CC1)/C1=C(N2CCOCC2)C(=C/c2ccccc2)/CC1 | -4.31 | –
O=C(CCCCCCCC(=O)N1CCCCC1)N1CCCCC1 | 5.76 | –
Cc1nc2c(C(=O)NCc3ccc4c(c3)OCO4)c[nH]n2c(=O)c1Cc1ccccc1F | – | 28.2 µM (active)
c1ccc(-c2c[nH]c(-c3ccccc3)c2)cc1 | -13.3 | –
CCC(=C/c1sc2ccc3ccccc3c2[n+]1C)/C=C1\Sc2ccc3ccccc3c2N1C | – | 35.5 µM (active)

Compound | activity change, negative = inhibition [%] | Potency
COc1ccc(Nc2ccc3ccccc3c2)cc1 | 0.49 | –
Cc1ccc(C)c(N2CCN(C(=O)CCc3nc4ccccc4[nH]3)CC2)c1 | -22.8 | –
CN(C)C(=S)N=c1ssc(=S)n1Cc1ccco1 | -7.09 | –
Cc1cc2ccccn2c1C(=O)c1cccc(F)c1 | 7.18 | –
COc1cc(Cl)c(S(=O)(=O)n2cnc(C)c2)cc1Cl | 8.27 | –
CCOc1ccc2c(c1)C(c1ccc(C)cc1)=NNC(c1ccc(C)cc1)=N2 | -5.6 | –
c1ccc(CNc2ncnc3[nH]ncc23)cc1 | -8.86 | –
O=C(CCc1ccccc1)Nc1ncc([N+](=O)[O-])s1 | -29.1 | –
CC(=O)c1c(C)[nH]c(C(=O)COC(=O)c2cccs2)c1C | 2.97 | –
Cc1nn(Cc2ccc(F)cc2)c(C)c1NC(=O)c1cccnc1Cl | -12.7 | –
O=C(O)c1ccc(NN=CC2=C(N3CCOCC3)/C(=C/c3ccccc3)CC2)cc1 | – | 10 µM (active)
CC(=O)N1CCCc2cc(S(=O)(=O)N3CCCC(C(=O)NCc4ccc(Cl)cc4)C3)ccc21 (stereo not drawn) | -31.9 | –
O=C(Nc1nc2ccccc2s1)c1ccc2c(c1)OCO2 | -20.8 | –
CCC(=O)Oc1cccc(C(=O)Nc2ccc(-c3nnc(-c4ccco4)o3)cc2)c1 | – | 28.2 µM (active)
CC(=O)N1CCc2ccc(N)cc21 | -6.4 | –
CCN(CC)CCCN1C(=O)C(=O)/C(=C(/O)c2c(C)nc3ccccn23)C1c1ccc(C)o1 (stereo not drawn) | 8.42 | –
CCCc1ccc(-c2c(C)sc(NC(=O)c3ccnn3C)c2C#N)cc1 | – | 20 µM (active)
COc1cc(NC(=O)C2=CC(c3ccco3)=NS(=O)(=O)N2C)cc(OC)c1OC | -2.3 | –
CSc1ncccc1C(=O)Nc1ccc(C)cn1 | -0.85 | –
O=C(Nc1ccccc1)c1ccc2c(c1)OCCCO2 | 2.04 | –
Cc1cc(C)c2oc(C(=O)Nc3ccc(S(=O)(=O)Nc4nccc(C)n4)cc3)cc(=O)c2c1 | 0.826 | –
CC(=O)OC1CCC2(C)C(=CCC3C4CC(=O)N(O)C(=O)C4(C)CCC32)C1 (stereo not drawn) | -7.34 | –
COc1ccc(N)c(C)c1 | -4.59 | –
COc1ccc(/C=C2\SC(=S)N(CCCC(=O)NC3CCCC3)C2=O)cc1OC | -9.03 | –
COc1ccc2oc(N)nc2c1 | 7.22 | –

Compound | activity change, negative = inhibition [%] | Potency
O=C(CNC(=O)c1cc(S(=O)(=O)N2CCOCC2)ccc1N1CCCC1)Nc1ccc(F)c(F)c1 | -2.71 | –
COC(=O)CC(CC(=O)OC)n1cccc1 | 3.11 | –
C(=N/Nc1cc(N2CCOCC2)nc(N2CCOCC2)n1)/c1ccccc1 | -27.6 | –
COc1ccc(S(=O)(=O)N2CCc3ccccc32)cc1C(=O)Nc1cc(S(C)(=O)=O)ccc1Cl | -27.5 | –
CCOC(=O)c1ccc2[nH]c(C)c(CN3CCN(C)CC3)c(=O)c2c1 | 4.58 | –
O=C(Nc1ccc(NC(=O)c2ccc3c(c2)OCO3)cc1)c1cccc(Cl)c1 | -0.0043 | –
CCOC(=O)c1ccccc1NC(=O)CSc1nc2c(sc(=S)n2CC)c(=O)[nH]1 | -10.4 | –
O=C(CCCCCn1c(=S)[nH]c2cc3c(cc2c1=O)OCO3)N1CCN(c2ccc(F)cc2)CC1 | 6.67 | –
CNN/C(N=Cc1ccc([N+](=O)[O-])s1)=N\S(=O)(=O)c1cc(C)c(Cl)cc1SCc1ccccc1 | 7.48 | –
O=[N+]([O-])c1ccccc1/C=N/n1c(COc2ccccc2)n[nH]c1=S | -10.1 | –
O=C1[C@@H]2C(c3cccnc3)=NO[C@@H]2C(=O)N1c1ccc(Cl)cc1Cl | – | 11.2 µM (active)
Cc1ccc(SCC(=O)N2CCN(c3ccc(F)cc3)CC2)cc1 | -0.587 | –
CCc1nc(C)cn1S(=O)(=O)c1cc([N+](=O)[O-])ccc1Cl | 3 | –
CCc1ccc(C(=O)NNC(=O)C2CCN(c3ncnc4sc(C)c(C)c34)CC2)cc1 | -20 | –
NC(=O)C1(Nc2ccccc2Cl)CCCC1 | 6.31 | –
O=C1NCC(Nc2ccccc2)C(=O)N1 (stereo not drawn) | -8.92 | –
CC(=O)Oc1ccc2c(c1)C(=O)c1ccccc1C2=O | -0.802 | –
CN(CC(=O)O)S(=O)(=O)c1ccc2oc3ccccc3c2c1 | -8.22 | –
O=C(Nc1ncc([N+](=O)[O-])s1)C1COc2ccccc2O1 (stereo not drawn) | – | 39.8 µM (active)
O=C1CC(c2ccccc2)C(c2ccccc2)=NN1 (stereo not drawn) | -1.01 | –
Cc1c(CN2CC[C@@H](N3CCN(c4ccccn4)CC3)[C@H](O)C2)[nH]c2ccc(F)cc12 | 4.63 | –
COc1cc(C(=O)CCc2ccc3c(c2)OCO3)cc(OC)c1OC | 11.8 | –
NC(=O)c1ccc(N2CCCC2)nc1 | -2.72 | –
FC(F)(F)c1ccc(-c2cccc3c2C2CC3CCN2Cc2ccccc2)cc1 (stereo not drawn) | -6.66 | –
Cc1cccc(CS(=O)(=O)c2ncc(Cl)c(C(=O)Nc3ccc(F)cc3)n2)c1 | – | 50.1 µM (active)

Compound | activity change, negative = inhibition [%] | Potency
CC(C)OCCCNc1ncnc2c1[nH]c1ccc(F)cc12 | – | 39.8 µM (active)
COc1ccc(CNC(=O)COC(=O)c2ccc(C)c(S(=O)(=O)N3CCOCC3)c2)cc1OC | -4.89 | –
CC(NC(=O)CCC(=O)N1CCN(S(=O)(=O)c2ccc(Cl)cc2)CC1)c1ccccc1 (stereo not drawn) | -17.9 | –
COc1ccc(NC(=O)C2=CC(c3ccc(OC)c(OC)c3)=NS(=O)(=O)N2C)cc1 | – | 39.8 µM (active)
O=C1COc2c1ccc(O)c2O | 0.901 | –
CS(=O)(=O)N(CC(=O)Nc1ccc(Cl)c(Cl)c1)C1CCCCC1 | -26.2 | –
CSCCC(NC(=O)COc1ccccc1)C(=O)N1CCN(c2cccc(C(F)(F)F)c2)CC1 (stereo not drawn) | -29.3 | –
CCCCNC1(C#N)CCN(Cc2ccccc2)CC1 | -5.64 | –
COc1ccc(-c2nc(CCNC(=O)c3ccc(Br)o3)cs2)cc1 | – | 44.7 µM (active)
O=C(Nc1cccc(S(=O)(=O)Nc2ccc(Cl)cc2)c1)c1ccc2c(c1)OCCO2 | – | 35.5 µM (active)
CC(=NNC(=S)N1CCCCCC1)c1ccccn1 | -9.14 | –
CC(Nc1ccc([N+](=O)[O-])cc1[N+](=O)[O-])c1ccccc1 (stereo not drawn) | 0.305 | –
Cc1nn(Cc2ccc(F)cc2)c(C)c1NC(=O)c1noc2c1CCc1ccccc1-2 | – | 35.5 µM (active)
COc1cc(C2c3cc4c(cc3C(O)C3COC(=O)C23)OCO4)cc(OC)c1OC (stereo not drawn) | 16.2 | –
O=C(NCc1cccc(C(F)(F)F)c1)c1cccc(S(=O)(=O)N2CCN(Cc3ccccc3)CC2)c1 | -5.09 | –
O=C(COC(=O)c1ccccc1)Nc1cccc(S(=O)(=O)N2CCOCC2)c1 | -5.44 | –
CC(C)Cn1cnc2c(SCc3ccc(Cl)cc3)nc(N)nc21 | 7.84 | –
Cn1c2ccccc2c(=O)c2c(=O)n(Cc3ccco3)c(COc3ccccc3)nc21 | -3.84 | –
O=S(=O)(Nc1ccc2ccccc2c1)N1CCCCC1 | -8.9 | –
Cc1nn(-c2ccccc2)c(C)c1NC(=O)COC(=O)c1cc(Cl)ccc1O | -18.7 | –
Cn1nccc1CNC(=O)c1ccnn1C | 11 | –
CCSc1nsc(NC(=O)Nc2cccc(C(C)=O)c2)n1 | – | 25.1 µM (active)
O=C(CC(O)(C(F)(F)F)C(F)(F)F)Nc1ccc(Cl)c(Cl)c1 | – | 7.08 µM (active)

Reference: PubChem BioAssay AID624288 (National Center for Advancing Translational Sciences (NCATS), 2012)
